From PubChem BioAssay (EPA / NIEHS) come the findings set out here.

Activity calls are given as the source filed them. The calls were made as follows: active = hit-call score of the fitted dose curve at least 0.9, where 1 is the maximum; inactive = score below 0.9.

Signal transducer and activator of transcription 3 (Homo sapiens), sequence (P40763 whole entry, looked up): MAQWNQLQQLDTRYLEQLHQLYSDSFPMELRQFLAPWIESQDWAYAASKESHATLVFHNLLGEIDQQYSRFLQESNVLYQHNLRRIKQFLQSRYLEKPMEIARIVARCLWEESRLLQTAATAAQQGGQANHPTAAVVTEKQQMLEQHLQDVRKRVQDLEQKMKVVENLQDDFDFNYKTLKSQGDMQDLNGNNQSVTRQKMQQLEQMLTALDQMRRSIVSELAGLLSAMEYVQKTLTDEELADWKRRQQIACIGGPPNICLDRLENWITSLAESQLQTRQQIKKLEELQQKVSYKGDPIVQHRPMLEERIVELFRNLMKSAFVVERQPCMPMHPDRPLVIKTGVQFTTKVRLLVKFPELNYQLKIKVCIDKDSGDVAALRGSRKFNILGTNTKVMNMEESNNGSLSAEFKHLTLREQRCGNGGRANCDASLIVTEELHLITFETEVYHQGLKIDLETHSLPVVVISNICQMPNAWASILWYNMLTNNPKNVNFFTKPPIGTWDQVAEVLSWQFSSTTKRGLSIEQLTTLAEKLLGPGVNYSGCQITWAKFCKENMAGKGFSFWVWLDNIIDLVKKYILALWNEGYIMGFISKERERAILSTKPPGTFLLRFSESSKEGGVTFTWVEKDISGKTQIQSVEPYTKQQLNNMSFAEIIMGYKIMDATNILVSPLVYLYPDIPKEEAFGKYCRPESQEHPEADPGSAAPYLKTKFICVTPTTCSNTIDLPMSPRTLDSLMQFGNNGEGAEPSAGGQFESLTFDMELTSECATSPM

The assay addresses Signal transducer and activator of transcription 3 (Homo sapiens) (UniProt P40763). As to the kind of experiment: ATG_STAT3_CIS: Attagene CIS-FACTORIAL HepG2 Assay for human Signal Transducer and Activator of Transcription 3 (STAT3) (AID 2282963). The settings on record: HepG2, Attagene cis-factorial STAT3 reporter transcription; actives raise or lower the signal. As for the experimental part:
ATG_CIS is a cell-based, multiplexed-readout assay that uses HepG2, a human liver cell line, with measurements taken at 24 hours after chemical dosing in a 24-well plate.ATG_STAT3_CIS is one of 52 assay component(s) measured or calculated from the ATG_CIS assay. It is designed to make measurements of mRNA induction, a form of inducible reporter, as detected with fluorescence intensity signals by Reverse transcription polymerase chain reaction (RT-PCR) and Capillary electrophoresis technology.Data from the assay component ATG_STAT3_CIS was analyzed into 1 assay endpoint. This assay endpoint, ATG_STAT3_CIS, was analyzed with bidirectional fitting relative to DMSO as the negative control and baseline of activity. Using a type of inducible reporter, measures of mRNA for gain or loss-of-signal activity can be used to understand the reporter gene at the transcription factor-level as they relate to the gene STAT3. Furthermore, this assay endpoint can be referred to as a primary readout, because this assay has produced multiple assay endpoints where this one serves a reporter gene function. To generalize the intended target to other relatable targets, this assay endpoint is annotated to the dna binding intended target family, where the subfamily is stat protein.
Human liver HepG2 cells are transiently transfected with multiple reporter transcription units (MRTUs) in 6-well plates using FuGene 6 reagent (Roche; 3 ml FuGene/1 mg DNA). The MRTU constructs are regulated by a cis-regulating element (promoter). […] A major difference between the CIS and TRANS system is that in CIS activities of endogenous TFs are measured, whereas the TRANS assay evaluates changes in activities of exogenous, chimeric NR-Gal4 proteins. […] At the end of 24 hour incubation, total RNA was isolated using TriZol reagent (Invitrogen). The isolated RNA is then reverse-transcribed using oligo(dT) primer and Mo-MLV reverse transcriptase (Invitrogen) with DNAse I (Ambion) treatment for 30 min. The one-tenth of the produced cDNA was amplified by PCR using Taq DNA polymerase (Invitrogen) and two reporter sequence-specific primers. The PCR products were fluorescently labeled by primer extension with 6-arboxyfluorescein (6-FAM) 5'-labeled reporter sequence-specific primer (2 min at 95 C, 20 s at 68 C and 10 min at 72 C) and these products were digested with 5U of HpaI (New England Biolabs) for 2h at 37 C. The fragments were purified using Qiaquick PCR columns (Qiagen), analyzed on an ABI 3130xL genetic analyzer (Applied Biosystems) with peak positions identified by using a set of X-rhodamine (ROX)-labeled MapMarker1000 molecular weight standards (BioVentures). The raw capillary electrophoresis data was processed using Attagraph software (Attagene).
With `CCO[Si](CCCS)(OCC)OCC`, the compound was classed as inactive. With `Nc1cc([N+](=O)[O-])ccc1O`, the outcome was inactive. The same measure, in the same setting: the same measure for `CCC(=O)OCCC(C)CCC=C(C)C` (stereo not given): “inactive”; for `CC(C)C[C@H]1C(=O)N2CCC[C@H]2[C@]2(O)O[C@](NC(=O)[C@@H]3C=C4c5cccc6[nH]c(Br)c(c56)C[C@H]4N(C)C3)(C(C)C)C(=O)N12`: “inactive”. The same measure, in the same setting: the same measure for `CC1=CC(=O)NS(=O)(=O)O1`: “inactive”; for `Nc1ccc(S(=O)(=O)O)c(N)c1`: “inactive”.

For `CC(C)CCCCCCCOC(=O)c1ccc(C(=O)OCCCCCCCC(C)C)c(C(=O)OCCCCCCCC(C)C)c1`, the compound was classed as inactive. On the same count and under the same terms, the same measure for `CCCc1c(OCCCOc2ccc(OCC(=O)O)cc2)ccc(C(C)=O)c1O`: “inactive”; for `COc1ccc(Cl)cc1C`: “inactive”. Regarding `O=C(O)C[C@H](O)C[C@H](O)/C=C/c1c(C2CC2)nc2ccccc2c1-c1ccc(F)cc1`, the compound was classed as inactive. Still for that read-out and setting: the same measure for `Cc1ccc(C(=O)c2cc(O)c(O)c([N+](=O)[O-])c2)cc1`: “inactive”; for `C=C[C@@H](C)CCC=C(C)C`: “inactive”. Still for that read-out and setting: for `COc1ccc(NC(=O)CC(C)=O)cc1` the value was “inactive”.

Turning to `COC(=O)Cc1cccc2ccccc12`, the compound was called inactive. Take `Nc1ccc(S(N)(=O)=O)cc1`: the outcome was inactive. The same measure, in the same setting: for `CCCCCOC(=O)CCC` the value was “inactive”. As usually defined, the AC50 is the concentration at which the activity in the assay is half-maximal. Take `O=C=NC1CCC(CC2CCC(N=C=O)CC2)CC1` (stereo not given): the AC50 was 164 µM (active).

On to `O=[N+]([O-])c1cc(C(F)(F)F)ccc1Cl`, for which the result was inactive. The same measure, in the same setting: the same measure for `Cc1ccc(S)cc1`: “inactive”; for `CCCCC(CC)COCCC#N` (stereo not given): “inactive”. Still for that read-out and setting: the same measure for `Cc1ccc(C=O)cc1`: “inactive”. The same measure, in the same setting: the same measure for `CC(CC(C)(C)C)CC(C)(C)CC(C)(C)C` (stereo not given): “inactive”. With `COc1cc(C(C)(C)C)c(O)c(C(C)(C)C)c1`, the compound was called inactive. Same read-out and setting: for `CC[Si](OC(C)=O)(OC(C)=O)OC(C)=O` the value was “inactive”; for `CC(C)=CCC[C@](C)(O)[C@@H]1CC=C(C)CC1`, “inactive”; for `OCCCCCO`, “inactive”.

`C=CC(=O)OCCOCCOCC`: the result was inactive. On the same count and under the same terms, for `NCCCCCCN` the value was “inactive”; for `CCCCCCCCCCCCCCCC(=O)OC[C@H](O)[C@H]1OC(=O)C(O)=C1O`, “inactive”. Still for that read-out and setting: for `CCC(C)(O)CCC=C(C)C` (stereo not given) the value was “inactive”; for `N#Cc1ccc(CC(=NNC(=O)Nc2ccc(OC(F)(F)F)cc2)c2cccc(C(F)(F)F)c2)cc1`, “inactive”.

`CCN(CC)CCOC(=O)c1ccc(N)cc1`: the compound was called inactive. As for `CN(C)c1ccc(O)c2c1C[C@H]1C[C@H]3[C@H](N(C)C)C(=O)C(C(N)=O)=C(O)[C@@]3(O)C(=O)C1=C2O`, the result was inactive. On the same count and under the same terms, for `CC(=O)Nc1ccccc1O` the value was “inactive”; for `CC1(C)OC[C@@H]2O[C@@]3(C(=O)O)OC(C)(C)O[C@H]3[C@@H]2O1`, “inactive”; for `CC(C)c1ccc(C(C)C)cc1`, “inactive”. On the same count and under the same terms, for `CC1=CCC(O)(C(C)C)CC1` (stereo not given) the value was “inactive”.

`CCOC(=O)c1ccccc1OC`: the result was inactive. On the same count and under the same terms, the same measure for `O=C1CCCCCCCCCCOCCCCO1`: “inactive”; for `Cc1cccc(C)c1C`: “inactive”.
